Laboratory results: PubChem BioAssay (NCI)
This is part of a sample that, as a whole, favours compounds with a hit. Of some 83,000 tested, about 20% had one in any assay.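 Results are percent growth after 48 hours of single-concentration exposure. 100 means growth as in untreated cells, lower positive values show inhibition; negative values down to -100 show cell death.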 The source made the active and inactive calls. The calls were made as follows: active = growth percent below 10; inactive = the rest.

Key:
Assay in all cases: NCI-60 one-dose screen, 48 h (100 = growth as untreated, 0 = no growth, -100 = all killed)
Conditions in all cases: 10 µM unless noted
HCT-15 colon = system: HCT-15 colon
HT29 colon = system: HT29 colon
SNB-75 CNS = system: SNB-75 CNS
SNB-19 CNS = system: SNB-19 CNS
PC-3 prostate = system: PC-3 prostate
SK-MEL-5 melanoma = system: SK-MEL-5 melanoma
UACC-62 melanoma = system: UACC-62 melanoma
LOX IMVI melanoma = system: LOX IMVI melanoma
SK-MEL-28 melanoma = system: SK-MEL-28 melanoma

Measured: growth

COc1cc2cc(Oc3ccc(NC(=O)Nc4ccc(Cl)c(C(F)(F)F)c4)cc3)c(C)nc2cc1OCCN1CCCCC1
active: HCT-15 colon -81.8% | HT29 colon -68% | SNB-75 CNS -57.9% | SNB-19 CNS -51.7% | PC-3 prostate -55.3% | SK-MEL-5 melanoma -76.1% | LOX IMVI melanoma -97.1% | SK-MEL-28 melanoma -86%
inactive: UACC-62 melanoma 72.6%

COc1ccc(-c2c3c(N)c4c(nc3nc3c2c(C)nn3-c2ccccc2)CCCCC4)cc1
inactive: HCT-15 colon 73.9% | HT29 colon 41.4% | SNB-75 CNS 79.8% | SNB-19 CNS 93.7% | PC-3 prostate 70.4% | SK-MEL-5 melanoma 90.6% | UACC-62 melanoma 98% | LOX IMVI melanoma 90.6% | SK-MEL-28 melanoma 98%

COc1ccc(/C=C2\Oc3cc(C)c(Cl)cc3C2=O)cc1OC
inactive: HCT-15 colon 96.5% | HT29 colon 109% | SNB-75 CNS 101% | SNB-19 CNS 98.4% | PC-3 prostate 101% | SK-MEL-5 melanoma 91.8% | UACC-62 melanoma 87.3% | LOX IMVI melanoma 92.9% | SK-MEL-28 melanoma 114%

Cn1c(=O)c(S(=O)(=O)c2ccccc2)cc2ccc3c(cnn3-c3ccc(Cl)cc3)c21
inactive: HCT-15 colon 73% | HT29 colon 79.2% | SNB-75 CNS 38.9% | SNB-19 CNS 90.1% | PC-3 prostate 79.9% | SK-MEL-5 melanoma 84.6% | UACC-62 melanoma 89.1% | LOX IMVI melanoma 78.9% | SK-MEL-28 melanoma 84.6%

Cc1nc2cc(Nc3nc(N4CCOCC4)nc(N4CCN(C)CC4)n3)ccc2n1Cc1ccccc1
inactive: HCT-15 colon 96% | HT29 colon 109% | SNB-75 CNS 71.2% | SNB-19 CNS 106% | PC-3 prostate 96.7% | SK-MEL-5 melanoma 97.5% | UACC-62 melanoma 102% | LOX IMVI melanoma 97.2% | SK-MEL-28 melanoma 106%

O=C1CCC(N2Cc3c(C#CCCCNC(=O)c4cc5c(o4)C(=O)c4ccccc4C5=O)cccc3C2=O)C(=O)N1 (stereo unspecified)
active: HT29 colon -15.4% | SNB-75 CNS -98.7% | SNB-19 CNS -8.73% | PC-3 prostate 4.79% | SK-MEL-5 melanoma -99.2% | UACC-62 melanoma -84.4% | LOX IMVI melanoma -88.3% | SK-MEL-28 melanoma -22.9%
inactive: HCT-15 colon 76%

Cn1c2c(cc(S(=O)(=O)c3ccccc3)c1=O)CCc1c-2cnn1-c1cccc(Cl)c1
inactive: HCT-15 colon 96.7% | HT29 colon 91.3% | SNB-75 CNS 76.4% | SNB-19 CNS 97% | PC-3 prostate 83.1% | SK-MEL-5 melanoma 83.3% | UACC-62 melanoma 84.6% | LOX IMVI melanoma 93.4% | SK-MEL-28 melanoma 94.7%

C=C(C)CCCC(C)CC#N (stereo unspecified)
inactive: HCT-15 colon 101% | HT29 colon 93.9% | SNB-75 CNS 91.3% | SNB-19 CNS 110% | PC-3 prostate 95.7% | SK-MEL-5 melanoma 99.7% | UACC-62 melanoma 111% | LOX IMVI melanoma 99.2% | SK-MEL-28 melanoma 106%

Cc1nc(NN)c([N+](=O)[O-])c(NN)n1
inactive: HCT-15 colon 105% | HT29 colon 108% | SNB-75 CNS 114% | SNB-19 CNS 109% | PC-3 prostate 104% | SK-MEL-5 melanoma 99.4% | UACC-62 melanoma 97.3% | LOX IMVI melanoma 111% | SK-MEL-28 melanoma 108%

CCC(C)[C@H]1O[C@]2(CC[C@@H]1C)C[C@@H]1C[C@@H](C/C=C(\C)[C@@H](OC3C[C@H](OC)C(O[C@H]4C[C@H](OC)[C@@H](O)[C@H](C)O4)[C@H](C)O3)[C@@H](C)/C=C/C=C3\CO[C@@H]4[C@H](O)C(C)=C[C@@H](C(=O)O1)[C@]34O)O2 (stereo partly specified)
active: HCT-15 colon 8.26% | HT29 colon 4.41% | SNB-75 CNS -0.276% | PC-3 prostate 1.52% | SK-MEL-5 melanoma -85.4% | LOX IMVI melanoma -83.1% | SK-MEL-28 melanoma -16.6%
inactive: SNB-19 CNS 33.1% | UACC-62 melanoma 18.4%

Cc1nn(CC(=O)O)c2c1C(=O)CC(C)(C)C2
inactive: HCT-15 colon 102% | HT29 colon 108% | SNB-75 CNS 86.8% | SNB-19 CNS 103% | PC-3 prostate 102% | SK-MEL-5 melanoma 115% | UACC-62 melanoma 91% | LOX IMVI melanoma 107% | SK-MEL-28 melanoma 105%

CC(=O)OC[C@H](O)[C@@]1(O)CC[C@H]2[C@@H]3CCC4=CC(=O)CC[C@]4(C)[C@H]3[C@@H](O)C[C@@]21C
inactive: HCT-15 colon 105% | HT29 colon 101% | SNB-75 CNS 117% | SNB-19 CNS 109% | PC-3 prostate 95.4% | SK-MEL-5 melanoma 101% | UACC-62 melanoma 104% | LOX IMVI melanoma 103% | SK-MEL-28 melanoma 114%

CCOC(=O)c1cc2c(n(C)c1=O)-c1cnn(-c3ccc(OC)cc3)c1CC2
inactive: HCT-15 colon 89% | HT29 colon 95.6% | SNB-75 CNS 90.5% | SNB-19 CNS 96.6% | PC-3 prostate 98.5% | SK-MEL-5 melanoma 98% | UACC-62 melanoma 91.1% | LOX IMVI melanoma 93.9% | SK-MEL-28 melanoma 96.6%

CCCCC(CCCC)(S(=O)(=O)CC)S(=O)(=O)CC
inactive: HCT-15 colon 97.7% | HT29 colon 105% | SNB-75 CNS 98.4% | SNB-19 CNS 105% | PC-3 prostate 91.6% | SK-MEL-5 melanoma 98% | UACC-62 melanoma 106% | LOX IMVI melanoma 102% | SK-MEL-28 melanoma 115%

CC1(C)N=C(N)N=C(N)N1c1cccc(OCCOc2cccc([N+](=O)[O-])c2)c1
inactive: HCT-15 colon 89.5% | HT29 colon 15.4% | SNB-75 CNS 51.8% | SNB-19 CNS 53.9% | PC-3 prostate 17.8% | SK-MEL-5 melanoma 70.5% | UACC-62 melanoma 39.6% | LOX IMVI melanoma 20.1% | SK-MEL-28 melanoma 56%

O=C(O)CCN1CCN(c2cccc(Cl)c2)CC1
inactive: HCT-15 colon 100% | HT29 colon 99.8% | SNB-75 CNS 84% | SNB-19 CNS 103% | PC-3 prostate 101% | SK-MEL-5 melanoma 102% | UACC-62 melanoma 104% | LOX IMVI melanoma 110% | SK-MEL-28 melanoma 108%

Cn1c(=O)c2c(-c3ccccc3F)n(-c3ccc4c(c3)OCO4)cc2n(C)c1=O
inactive: HCT-15 colon 87.8% | HT29 colon 112% | SNB-75 CNS 80.9% | SNB-19 CNS 99.6% | PC-3 prostate 74.7% | SK-MEL-5 melanoma 67.3% | UACC-62 melanoma 86.2% | LOX IMVI melanoma 95.9% | SK-MEL-28 melanoma 100%

COC(=O)c1c2c(c(C)[n+]([O-])c1C)C(=O)C=C(NCc1ccc(F)c(Cl)c1)C2=O
active: HCT-15 colon -70.4% | HT29 colon 3.68% | SNB-75 CNS -96.9% | SNB-19 CNS -48.5% | PC-3 prostate -1.13% | SK-MEL-5 melanoma -97.7% | UACC-62 melanoma -70.8% | LOX IMVI melanoma -64.5% | SK-MEL-28 melanoma -11.8%

COc1cccc(-c2ccc3c(c2)C2CCN(Cc4ccccc4)C3C2)c1 (stereo unspecified)
inactive: HCT-15 colon 57.8% | HT29 colon 36.5% | SNB-75 CNS 77% | SNB-19 CNS 90.4% | PC-3 prostate 66.5% | SK-MEL-5 melanoma 99.4% | UACC-62 melanoma 83.6% | LOX IMVI melanoma 85.5% | SK-MEL-28 melanoma 85.7%

O=C1C2CC3C(CC2C(=O)[N]1[Sn]([c]1ccccc1)([c]1ccccc1)[c]1ccccc1)C1(Cl)C(Cl)=C(Cl)C3(Cl)C1(Cl)Cl (stereo unspecified)
active: HCT-15 colon -88% | HT29 colon -87.3% | SNB-75 CNS -84.8% | SNB-19 CNS -97.4% | PC-3 prostate -92.9% | SK-MEL-5 melanoma -93.1% | UACC-62 melanoma -95.7% | LOX IMVI melanoma -66.7% | SK-MEL-28 melanoma -94.2%

Cn1c2c(cc(S(=O)(=O)c3ccccc3)c1=O)CCc1c-2cnn1-c1ccccc1Cl
inactive: HCT-15 colon 95.9% | HT29 colon 104% | SNB-75 CNS 92.5% | SNB-19 CNS 96.2% | PC-3 prostate 93.5% | SK-MEL-5 melanoma 105% | UACC-62 melanoma 93.4% | LOX IMVI melanoma 107% | SK-MEL-28 melanoma 104%

COc1cc(-c2nc3ccccc3o2)cc(CN2CCN(c3ccccc3)CC2)c1O
inactive: HCT-15 colon 43.6% | HT29 colon 93.8% | SNB-75 CNS 65.7% | SNB-19 CNS 82.6% | PC-3 prostate 40.4% | SK-MEL-5 melanoma 31.7% | UACC-62 melanoma 34% | SK-MEL-28 melanoma 87.2%
active: LOX IMVI melanoma 8.05%

CC(C)(C)CC(C)(C)N(CSc1ccc(Cl)cc1)CSc1ccc(Cl)cc1
active: PC-3 prostate 2.25% | LOX IMVI melanoma -34.6%
inactive: HCT-15 colon 53.3% | HT29 colon 57.7% | SNB-75 CNS 49.6% | SNB-19 CNS 67.5% | SK-MEL-5 melanoma 54.2% | UACC-62 melanoma 57.9% | SK-MEL-28 melanoma 76.7%

O=[N+]([O-])c1cc2c(cc1Br)C1C(C3C2C(Cl)(Cl)C(Cl)=C(Cl)C3(Cl)Cl)C(Cl)(Cl)C(Cl)=C(Cl)C1(Cl)Cl (stereo unspecified)
inactive: HCT-15 colon 103% | HT29 colon 102% | SNB-75 CNS 85.8% | SNB-19 CNS 106% | PC-3 prostate 85.1% | SK-MEL-5 melanoma 102% | UACC-62 melanoma 87.1% | LOX IMVI melanoma 91.9% | SK-MEL-28 melanoma 102%

O=C1C(Br)=C(c2ccccc2)C(=O)C(Br)=C1c1ccccc1
inactive: HCT-15 colon 85.7% | HT29 colon 110% | SNB-75 CNS 78% | SNB-19 CNS 93.6% | PC-3 prostate 91.5% | SK-MEL-5 melanoma 98.5% | UACC-62 melanoma 83.1% | LOX IMVI melanoma 97.5% | SK-MEL-28 melanoma 107%

COC1(OC)C2(Cl)C=C(c3ccccc3)C1(Cl)C(Cl)=C2Cl (stereo unspecified)
inactive: HCT-15 colon 119% | HT29 colon 83.5% | SNB-75 CNS 67% | SNB-19 CNS 102% | PC-3 prostate 86.2% | SK-MEL-5 melanoma 104% | UACC-62 melanoma 96.6% | LOX IMVI melanoma 90% | SK-MEL-28 melanoma 102%

O=C1CCC(N2C(=O)c3cccc(NCCOCCOCCNC(=O)c4cc5c(o4)C(=O)c4ccccc4C5=O)c3C2=O)C(=O)N1 (stereo unspecified)
active: HT29 colon -16.8% | SNB-75 CNS -98.2% | SNB-19 CNS -24.3% | PC-3 prostate 6.46% | SK-MEL-5 melanoma -98.2% | UACC-62 melanoma -81.8% | LOX IMVI melanoma -74.1% | SK-MEL-28 melanoma -38.7%
inactive: HCT-15 colon 55.1%

CCOC(=O)c1cnn(CC(O)c2ccc(F)cc2)c1NC(=O)Nc1ccccc1F (stereo unspecified)
inactive: HCT-15 colon 103% | HT29 colon 117% | SNB-75 CNS 82.2% | SNB-19 CNS 98.3% | PC-3 prostate 81.5% | SK-MEL-5 melanoma 75.9% | UACC-62 melanoma 73.8% | LOX IMVI melanoma 101% | SK-MEL-28 melanoma 101%

Cc1ccc(S(=O)(=O)N2CCc3ccc(O)c4c3C2Cc2ccc3c(c2-4)OCO3)cc1 (stereo unspecified)
active: SNB-75 CNS 5.09%
inactive: HCT-15 colon 30.6% | HT29 colon 52.3% | SNB-19 CNS 52.3% | PC-3 prostate 26.8% | SK-MEL-5 melanoma 25.9% | UACC-62 melanoma 22.1% | LOX IMVI melanoma 35.6% | SK-MEL-28 melanoma 44.4%
